Results on 21 compounds are retold here after PubChem BioAssay (NCI).

This is part of a sample that, as a whole, favours compounds with a hit. Of some 79,000 tested, about 15% had one in any assay. Values without a mark were called inactive. Calls of active or inactive are those of the source. Rule as the data show it: active = growth inhibition above about 70%; inactive = the rest.

A short description of assay [1]: NCI Yeast Anticancer Drug Screen. Data for the rad50 strain (AID 155).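 Also: 0% = growth of vehicle-only cultures of the same strain.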 Particulars: S. cerevisiae rad50 strain growth inhibition; at 50.0 µM; hits give high values. Summed up:
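Cells are treated with compound, grown, and their growth is then scored against vehicle-only cultures of the same repair-deficient yeast strain.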

Assay [2] can be described thus: NCI Yeast Anticancer Drug Screen. Data for the mec2-1 strain (AID 157). The note with it: S. cerevisiae mec2-1 strain, at 50.0 µM, hits give high values. Summed up: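 Readout is yeast growth inhibition, normalised to vehicle-treated controls, in the mec2-1 strain exposed to compound.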
Assay [3] in a line: NCI Yeast Anticancer Drug Screen. Data for the sgs1 mgt1 strain (AID 161).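 Also: 0% = growth of cultures given vehicle only.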 The note with it: S. cerevisiae sgs1 mgt1 strain, at 50.0 µM, hits give high values. Summed up: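 Yeast cells carrying a defined DNA-repair defect were exposed to test compounds. Growth inhibition was measured relative to vehicle-treated controls.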
Assay [4] can be described thus: NCI Yeast Anticancer Drug Screen. Data for the cln2 rad14 strain (AID 165).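 Also: 0% = growth equal to vehicle treated cultures.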 Particulars: S. cerevisiae cln2 rad14 strain, at 50.0 µM, hits give high values. In a few lines: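 Relative to vehicle controls, growth inhibition of compound-treated cln2 rad14 yeast was recorded.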
The nature of assay [5]: NCI Yeast Anticancer Drug Screen. Data for the bub3 strain (AID 167). Particulars: S. cerevisiae bub3 mutant strain, at 50.0 µM, hits give high values. Summed up: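 Part of a panel of yeast mutants defective in DNA damage repair or cell cycle regulation. Each strain is grown with compound, and inhibition is calculated relative to solvent-treated cultures.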
Assay [6] can be described thus: NCI Yeast Anticancer Drug Screen. Data for the mlh1 rad18 strain (AID 175). Particulars: S. cerevisiae mlh1 rad18 strain growth inhibition; at 50.0 µM; hits give high values. In a few lines: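 Test agents were incubated with a yeast strain of defined genotype (DNA damage repair defect). Inhibition of growth was derived by comparison with vehicle-exposed cultures.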

As to `CCCCCCCN(CCCCCCC)CC(O)c1c(OC)c2ccccc2c2ccccc12` (stereo unspecified), the growth inhibition in assay [1] was 94.8% (active); in assay [2] it was 34.4%; in assay [3], 96.2% (active); in assay [4], 93% (active); in assay [5] it was 24.9%; in assay [6] it was 93.7% (active).

For `C=C1C(=O)OC(CCCCCCCCCCCCCC(C)=O)[C@H]1C(=O)O` (stereo partly specified), the growth inhibition in assay [1] is 10.2%; in assay [2] it was -9.75%; in assay [3] it was 22.1%; in assay [4] it was 4.85%; in assay [5], -10.9%; in assay [6] it was 9.8%.

As to `CC1=NN(C(=O)CC(=O)Nc2ccc(C(=O)O)cc2)C(=O)C1N=Nc1ccccc1C(=O)O` (stereo unspecified), the growth inhibition in assay [1] is 18.1%; in assay [2] it was 18%; in assay [3] it was 6.25%; in assay [4], -6.5%; in assay [5], -1.9%; in assay [6] it was 25.7%.

`N#CCC(=O)O`: the growth inhibition is -0.2% in assay [1]; 6.5% in assay [2]; -4.3% in assay [3]; 2.05% in assay [4]; -3.2% in assay [5]; -9% in assay [6].

In the case of `Cc1cc2oc(C)c(S(=O)(=O)NC(=O)Nc3ccc(Cl)cc3)c(=O)c2c(=O)o1`, the growth inhibition in assay [1] is -2.85%; in assay [2], -0.45%; in assay [3] it was -2.5%; in assay [4], 3.55%; in assay [5] it was 12.2%; in assay [6], -2.8%.

Turning to `O=S1(=O)C=CC(N/N=C/c2cc(Cl)cc(Cl)c2)=C1`, the growth inhibition in assay [1] is 37.7%; in assay [2] it was 9.3%; in assay [3], 20.5%; in assay [4], -38.2%; in assay [5], 26.9%; in assay [6], 26.6%.

For the compound `Cc1ccccc1C(=O)c1ccccc1Cc1cccc2ccccc12`, the growth inhibition in assay [1] is -2.4%; in assay [2], -10.3%; in assay [3], -10.2%; in assay [4], 1.1%; in assay [5], 8.95%; in assay [6] it was -22.9%.

Consider `CNc1ccc([N+](=O)[O-])cn1`, for which the growth inhibition in assay [1] is 19.9%; in assay [2], -13.4%; in assay [3] it was 31.6%; in assay [4], 8.75%; in assay [5], 19.9%; in assay [6] it was 4.15%.

`C/C(=N/NC(=O)c1ccccc1)C(=O)c1ccccc1`: the growth inhibition in assay [1] is -4.4%; in assay [2], -12.2%; in assay [3], -2.65%; in assay [4], -1.2%; in assay [5], 6%; in assay [6] it was -0.15%.

With `COc1ccc(-c2oc3cc(OC)c(OC)c(O)c3c(=O)c2OC)cc1`, the growth inhibition is 7.45% in assay [1]; 0.25% in assay [2]; 3.05% in assay [3]; 9.05% in assay [4]; 13.8% in assay [5]; -56.5% in assay [6].

`CC1(C)Cc2c(oc3ncnc(N)c23)CS1`: the growth inhibition in assay [1] was -10.3%; in assay [2] it was -14.1%; in assay [3] it was -8.8%; in assay [4], -4.75%; in assay [5] it was -4.65%; in assay [6], 9.2%.

Consider `O=c1[nH]c2c([N+](=O)[O-])cc(Cl)cc2nc1/C=C(\O)c1ccncc1`, for which the growth inhibition in assay [1] was 42.5%; in assay [2] it was 8.75%; in assay [3], 42.6%; in assay [4] it was 9.45%; in assay [5] it was 18.3%; in assay [6] it was 51.4%.

As for `O=C1CC(Cc2n[nH]c3c2CCC3)CC(=O)N1`, the growth inhibition in assay [1] was -8.25%; in assay [2], 2.65%; in assay [3], -10.2%; in assay [4], -16.4%; in assay [5], -10%; in assay [6], -13.2%.

Take `NC(CSS(=O)(=O)O)=NCC1CC2CCC1C2` (stereo unspecified): the growth inhibition in assay [1] is 3.25%; in assay [2], 6.2%; in assay [3], -3.85%; in assay [4], 6.95%; in assay [5] it was 4.4%; in assay [6], 12.3%.

As for `CN(C)C1CS(=O)(=O)OC2=C1CCSc1ccccc12` (stereo unspecified), the growth inhibition in assay [1] is 5.1%; in assay [2], 12.1%; in assay [3], 11.4%; in assay [4], -84.7%; in assay [5] it was -5.65%; in assay [6], 7.6%.

Turning to `CC(CC(C)(C)C)C(=O)NC(N)=O` (stereo unspecified), the growth inhibition was 29.3% in assay [1]; -4.05% in assay [2]; -7.95% in assay [3]; -0.6% in assay [4]; 8.65% in assay [5]; 7.6% in assay [6].

In the case of `CC(C)(O)c1cccc(I)c1`, the growth inhibition in assay [1] is 7.7%; in assay [2], -58.9%; in assay [3], -21.1%; in assay [4], -144%; in assay [5], -39.8%; in assay [6], 1.55%.

With `CCCCCCCCCC(CC(OC)OCC)OC` (stereo unspecified), the growth inhibition is 10.7% in assay [1]; 4.25% in assay [2]; 5.9% in assay [3]; -13.8% in assay [4]; -2.7% in assay [5]; -24.6% in assay [6].

For the compound `CCOC(=O)C(=O)Cc1ccccn1`, the growth inhibition in assay [1] was -0.7%; in assay [2], -6.55%; in assay [3] it was -6.5%; in assay [4] it was -16.3%; in assay [5] it was 8.85%; in assay [6], -13.2%.

Regarding `Cn1c(=O)c2ncn(Cc3ccccc3)c2n(C)c1=O`, the growth inhibition in assay [1] was 1.8%; in assay [2], 4.4%; in assay [3], 0.85%; in assay [4], 0.75%; in assay [5] it was -7.75%; in assay [6], 13.2%.

For `O=C(Nc1nc2ncn(CC(COc3ccccc3)OC(=O)c3ccccc3)c2c(=O)[nH]1)c1ccccc1` (stereo unspecified), the growth inhibition was -9.85% in assay [1]; 9.55% in assay [2]; 6.5% in assay [3]; 15.2% in assay [4]; 12.2% in assay [5]; -6.65% in assay [6].
